Data taken from PubChem BioAssay AID1463 (National Center for Advancing Translational Sciences (NCATS), 2008).
Several values for one entry are separate records, joined by “and”; a condition that tells them apart may be missing. Equal values may be shown once. The whole screen tested about 280,000 compounds, of which about 2,600 (0.93%) were called active. A call without a number means that no potency is given here. About 8% were inconclusive and are not listed. Calls come from the whole dose curve; as a rule, active = well fitted curve in the direction sought with a large enough effect; inconclusive = small, poorly fitted or top-dose-only effect; inactive = flat fitted curve, though single readings scatter. Many of the other results were omitted from the sample, so actives are more common in it than they were.

assay: Counterscreen qHTS for Inhibitors of Tau Fibril Formation, Fluorescence Polarization; details: tau K18 P301L (four-repeat tau fragment) Alexa594 fluorescence, heparin fibrillization; series mostly up to 57.7 µM; note: nearly all actives have a fitted effect of over 55% in size
Text: NIH Molecular Libraries Probe Production Network [MLPCN]
NIH Chemical Genomics Center [NCGC]
Assay Provider: Carlo Ballatore, University of Pennsylvania
The microtubule-associated protein tau is an abundant protein in the axons of neurons that stabilizes microtubules. With its ability to modulate microtubule dynamics, tau contributes directly or indirectly, to key structural and regulatory cellular functions. Particularly important is the influence tau exerts on axonal transport, which allows signaling molecules, trophic factors and other essential cellular constituents to travel along the axons. Under pathological conditions, tau becomes sequestered into insoluble aggregates called neurofibrillary tangles. This phenomenon is believed to have pathological consequences by promoting axonal transport deficits that ultimately lead to synaptic dysfunction and neuronal loss. To identify inhibitors of tau aggregation, a heparin-induced tau fibril formation assay was used that employed a recombinantly expressed fragment of tau, K18 (Q242-E372), bearing a P301L mutation (Gustke et al. 1994; Hong et al. 1998). […] Total fluorescence (555 nm excitation and 632 nm emission) was measured to identify fluorescent or absorbent compounds at this wavelength. Such compounds may be artifacts that interfere with the Alexa 594 Tau fluorescence polarization assay.
Gustke, N., B. Trinczek, et al. (1994). "Domains of tau protein and interactions with microtubules." Biochemistry 33(32): 9511-22.
Hong, M., V. Zhukareva, et al. (1998).
Li, W. and V. M. Lee (2006). "Characterization of two VQIXXK motifs for tau fibrillization in vitro." Biochemistry 45(51): 15692-701.
von Bergen, M., S. Barghorn, et al. (2001). "Mutations of tau protein in frontotemporal dementia promote aggregation of paired helical filaments by enhancing local beta-structure." J Biol Chem 276(51): 48165-74.
NCGC Assay Protocol Summary:
For screening, 2 uL/well human K18 P301L (15 uM unlabeled and 0.24 uM Alexa 594-labeled tau final concentrations) in reagent buffer (100 mM sodium acetate pH 7) was dispensed into black solid 1536-well plates (Grenier) using a solenoid-based dispenser. Following transfer of 23 nL compound or DMSO vehicle by a pin tool, 2 uL/well heparin (20 uM final concentration) in reagent buffer was added and the plate centrifuged 15 s at 1000 RPM. Plates were incubated 6 hr at 37 C and then 1 uL/well ThT (30 uM final concentration) was added. After a 1 hr ambient incubation, the plates were read by an Envision (Perkin Elmer) to monitor Alexa 594 FP (555 nm excitation and 632 nm emission).
Keywords: NIH Roadmap, MLPCN, MLI, MLSMR, NCGC, qHTS, tau, tauopathies, Alzheimer's disease, fibril, neurodegeneration, aggregation
Potency is the fitted concentration of half-maximal effect; tags give direction and shape of the fitted curve or compound fluorescence and quenching.

Row | Compound | Potency
1 | CCCCCCCCCCCCCC(=O)O[C@@H]1[C@@H](C)[C@@]2(O)[C@@H](C=C(CO)C[C@]3(O)C(=O)C(C)=C[C@@H]23)[C@@H]2C(C)(C)[C@]12OC(C)=O | inactive
2 | c1ccc2sc(SNC3CCCCC3)nc2c1 | inactive
3 | CC(=O)c1c(O)c(C)c(O)c(Cc2c(O)c3c(c(C(=O)/C=C/c4ccccc4)c2O)OC(C)(C)C=C3)c1O | 15.8 µM [quencher] (active) and 12.6 µM [quencher] (active)
4 | COC1CC(OC2CC[C@@]3(C=O)C4CC[C@]5(C)C(C6=CC(=O)OC6)CC[C@@]5(O)C4CC[C@]3(O)C2)OC(C)C1O (stereo not given in full) | inactive
5 | CN(C)C1C(=O)C(C(N)=O)=C(O)[C@@]2(O)C(=O)C3=C(O)c4c(O)cccc4[C@@](C)(O)C3C[C@@H]12 (stereo not given in full) | inactive
6 | CC(C)(C)c1ccc(S(=O)(=O)Nc2ccc(O)c(Sc3nc4ccccc4s3)c2)cc1 | 8.91 µM [quencher] (active)
7 | O=C(OCC1O[C@@H](OC(=O)c2cc(O)c(O)c(O)c2)[C@@H](OC(=O)c2cc(O)c(O)c(O)c2)[C@@H](OC(=O)c2cc(O)c(O)c(O)c2)[C@@H]1OC(=O)c1cc(O)c(O)c(O)c1)c1cc(O)c(O)c(O)c1 (stereo not given in full) | 10 µM [quencher] (active)
8 | CC[C@]1(O)C(=O)OCc2c1cc1n(c2=O)Cc2cc3ccccc3nc2-1 | inactive
9 | CCCN(C/C=C/I)C1CCc2ccc(O)cc2C1 (stereo not given) | inactive
10 | CO[C@@H]1C[C@@H](C[C@H]2CC[C@H](C)[C@@H]([C@@H](C)C(=O)O)O2)O[C@]2(O[C@](C)([C@H]3CC[C@@](C)(C4OC([C@H]5O[C@@](O)(CO)[C@H](C)C[C@@H]5C)C[C@@H]4C)O3)C[C@H]2C)[C@@H]1C (stereo not given in full) | inactive
11 | CN(C)[C@@H]1C(=O)C(C(N)=O)=C(O)[C@@]2(O)C(=O)C3=C(O)c4c(O)cccc4[C@@](C)(O)C3CC12 (stereo not given in full) | inactive
12 | N#CC(C#N)=Cc1cc(O)c(O)c([N+](=O)[O-])c1 | inactive
13 | CC[C@@H]1CN2CC[C@@H]1C[C@H]2[C@H](O)c1ccnc2ccc(OC)cc12 | inactive
14 | COc1ccccc1-c1[se]c2ccccc2c1I | inactive
15 | C=CCN1CCC2(C)c3cc(O)ccc3CC1[C@@H]2C (stereo not given in full) | inactive
